Out of some 200,000 compounds screened, about 4,500 (2.2%) were called active. Another 12% or so got no clear call; they are omitted. For the sample, actives were picked, then their nearest neighbours and some compounds at random. Values without a mark were called inactive. Calls follow the shape of the dose curve; as a rule, active = well fitted inhibition curve with a large enough effect; inconclusive = small, poorly fitted or top-dose-only effect, or effect the other way; inactive = flat fitted curve, though single readings scatter.
Potency is read from the fitted curve at half-maximal effect.

In the test the target is Cruzipain (Trypanosoma cruzi) (UniProt P25779). In words: qHTS Assay for Promiscuous and Specific Inhibitors of Cruzain (without detergent). Also: nearly all actives have a fitted effect of over 40% in size.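 As to max response, negative = inhibition: plate controls were enzyme without inhibitor for no effect and buffer without enzyme for full effect.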 As to conditions: purified cruzain, Z-FR-AMC fluorescence, no detergent. A digest of the protocol: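 Purified cruzain at 1.5 nM, pre-incubated 15 min with compound at room temperature in 100 mM sodium acetate pH 5.5, 5 mM DTT, 0.00005% Triton X-100. Reaction started with 2 uM Z-FR-AMC; AMC fluorescence increase over 60 s gives rate.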
Cruzipain (Trypanosoma cruzi), sequence (P25779 123-467 limits assumed): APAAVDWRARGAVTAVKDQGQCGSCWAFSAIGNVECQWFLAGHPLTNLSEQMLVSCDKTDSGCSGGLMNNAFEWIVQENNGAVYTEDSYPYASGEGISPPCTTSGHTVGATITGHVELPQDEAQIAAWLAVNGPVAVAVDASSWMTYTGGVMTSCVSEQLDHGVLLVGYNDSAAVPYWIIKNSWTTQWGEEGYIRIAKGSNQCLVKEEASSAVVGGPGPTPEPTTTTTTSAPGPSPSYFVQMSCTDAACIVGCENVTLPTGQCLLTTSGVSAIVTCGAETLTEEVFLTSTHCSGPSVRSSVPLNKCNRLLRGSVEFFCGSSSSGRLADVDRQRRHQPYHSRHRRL
Background: Quantitative high-throughput screening tests each substance at several concentrations.
In the case of `COc1ccc(NC(=O)c2ccc(OC)cc2)cc1`, the max response, negative = inhibition was -1.58%.

As for `COCCn1c(=O)c(-c2cccs2)nc2cncnc21`, the max response, negative = inhibition was 2.13%. In the case of `CCOC(=O)c1ccc(NC2=CC(c3ccc(OCC)cc3)N(c3ccc(C(=O)OCC)cc3)C2=O)cc1` (stereo not drawn), the max response, negative = inhibition is -9.29%. In the case of `CCCCC(=O)Nc1nc(C)c(-c2csc(Nc3ccc(Cl)cc3)n2)s1`, the Potency is 7.94 µM (active).

Turning to `COc1ccc(C2CC(=O)n3c(nc4ccccc43)S2)cc1OC` (stereo not drawn), the max response, negative = inhibition is 0.892%. `Cc1c(C2=CCN(S(=O)(=O)c3ccc(Cl)cc3)CC2)c2ccccc2n1C`: the Potency was 31.6 µM (active).

As to `CCN(CC)c1nn2c(=O)c(C(=O)NCCc3ccccc3)cnc2s1`, the max response, negative = inhibition was -4.42%. The same measure, in the same setting: with `Cc1c(Cl)cccc1-c1ccc(CNCCCSc2nnnn2C)o1` the figure was -7.09%; with `O=C(COc1ccc(/C=N/NC(=O)c2ccc(O)cc2)cc1)Nc1ccc([N+](=O)[O-])cc1`, -9.42%. For the compound `COc1c(C)cccc1C(=O)Nc1cc(Cl)ccc1N1CCOCC1`, the max response, negative = inhibition was -1.36%. In the case of `COc1ccc(OC)c(NC(=O)Cn2c(=O)n(Cc3ccccc3)c(=O)c3ccccc32)c1`, the max response, negative = inhibition was -9.43%. Same read-out and setting: with `COc1ccccc1OCCNc1cc(N2CCOCC2)ccc1[N+](=O)[O-]` the figure was 26.2%; with `CCCCOc1ccc(CN2C(=O)C(=O)c3cc(Br)cc(C)c32)cc1OC`, -26.4%. With `O=C(NCc1ccco1)c1cc2sccc2n1Cc1ccc(F)cc1`, the max response, negative = inhibition was -11.7%.

In the case of `Cc1ccc(-n2c(SCC(=O)c3ccccc3)nc3c([nH]c4ccccc43)c2=O)cc1`, the max response, negative = inhibition is -13.1%.

For `CCc1ccccc1NC(=O)c1cc(-c2ccc3c(c2)OCO3)on1`, the max response, negative = inhibition was -1.06%.

As to `O=c1cc(CN2CCN(c3cccc(Cl)c3)CC2)c2cc3c(cc2o1)CCCC3`, the Potency was 12.6 µM (active).

In the case of `CCCS(=O)(=O)c1ncc(Cl)c(C(=O)Nc2scc(-c3ccccc3)c2C(=O)OCC)n1`, the max response, negative = inhibition is -26.6%. On the same count and under the same terms, with `COc1ccc(C(=O)NNC(=S)NC(=O)c2ccccc2[N+](=O)[O-])cc1` the figure was -1.55%; with `CCOC(=O)C1=C(C)NC(C)=C(C(=O)OCC)C1c1ccccn1`, 6.72%. The same measure, in the same setting: with `Cc1ccc(Cl)cc1NC(=O)CSc1nccn1C` the figure was 1.47%; with `CCOc1cccc(CNC(=O)c2ccc(N3CCCC3)c(NC(=O)Nc3ccccc3CC)c2)c1`, -7.71%.

`CCOC(=O)c1sc(=S)n2c1[nH]c(=O)c1ccc(C(=O)OC)cc12`: the Potency is 25.1 µM (active).

Regarding `Cc1ccc(CCNC(=O)c2ccc(CS(=O)(=O)Cc3cccc(C)c3)o2)cc1`, the max response, negative = inhibition was 19.9%. Same read-out and setting: with `Cc1ccc(Cl)cc1N(C)C(=O)Cn1nc(Cc2cccnc2)c2ccccc2c1=O` the figure was 14.5%. Regarding `Cc1[nH]c2ccccc2c1C(=O)COC(=O)C(C)C`, the max response, negative = inhibition was 3.26%. As for `COc1ccc(-c2nnc(SC(C)C#N)o2)cc1` (stereo not drawn), the max response, negative = inhibition was 2.59%. With `O=C(NCCc1ccccc1)c1ccc2c(c1)N(Cc1ccccc1)C(=O)c1ccccc1S2(=O)=O`, the Potency was 20 µM (active). Take `N#CCSc1nc2ccccc2c(=O)n1-c1ccccc1`: the max response, negative = inhibition was 3.22%. The same measure, in the same setting: with `CC(=O)Oc1ccc(C)cc1N1C(=O)c2ccc(C(=O)O)cc2C1=O` the figure was -6.79%; with `O=C(Nc1ccc(F)cc1F)c1ccc2c(=O)n3c(nc2c1)CCCCC3`, -3.34%; with `COc1cc(NC(=O)CCNC(=O)Cn2ccc3ccccc3c2=O)cc(OC)c1OC`, -10.9%. Still for that read-out and setting: with `COc1ccc(-c2c3c(=O)n(C)c(=O)n(C)c3cn2NC(C)=O)cc1` the figure was -4.34%. On to `O=C(Nc1nncs1)c1cccc(S(=O)(=O)N2CCCCC2)c1`, for which the max response, negative = inhibition is 0.0572%. Still for that read-out and setting: with `COC(=O)c1sccc1NC(=O)COc1ccc(Cl)cc1` the figure was -7.31%; with `CC(C)CNS(=O)(=O)c1ccc(OCC(=O)Nc2ccc3c(c2)OCO3)c(Cl)c1`, -2.91%. Still for that read-out and setting: with `Cc1ccc(C)c(NC(=O)Cn2ccn(-c3ccc(F)cc3)c(=O)c2=O)c1` the figure was -16.8%.

For the compound `CCOC(=O)c1c(NC(=O)C2CCN(S(=O)(=O)c3ccc(Cl)cc3)CC2)sc2c1CCCC2`, the Potency was 15.8 µM (active). Turning to `CCOC(=O)c1c(NC(=S)NC(=O)/C=C/c2cccs2)sc(C)c1C`, the Potency was 10 µM (active). On to `Cc1nc(NC(=O)CN(C)S(=O)(=O)c2ccc(Cl)cc2)sc1C`, for which the max response, negative = inhibition is -3.63%.

For `Cc1ccccc1OCC(=O)NCC(=O)OCC(=O)c1ccc2ccccc2c1`, the Potency was 10 µM (active).

On to `O=C1CCCC2=C1C(c1ccccc1)n1c(s/c(=C/c3cccc(F)c3)c1=O)=N2` (stereo not drawn), for which the max response, negative = inhibition was -0.66%. Still for that read-out and setting: with `Cc1noc(C)c1S(=O)(=O)N(CC(=O)Nc1ccc2c(c1)OCCO2)c1ccc(C(C)C)cc1` the figure was 0.199%; with `CC(=C1C(=O)c2ccccc2C1=O)N1CCN(c2ccccn2)CC1`, -6.99%.

For the compound `CCCCC(=O)N/N=C(\C)CC(=O)Nc1cc(Cl)ccc1OC`, the max response, negative = inhibition was 7.24%. On the same count and under the same terms, with `COc1ccc(OC)c(Nc2nc(-c3ccc(O)c(O)c3)cs2)c1` the figure was -16.7%; with `CCOC(=O)c1cc2c(=O)n3ccccc3nc2n(CCCOC)c1=NC(=O)C(C)Oc1ccccc1` (stereo not drawn), -4.02%. With `Cc1cccc(NC(=O)c2nnn(CC(=O)Nc3ccc(C(C)C)cc3)c2N)c1C`, the Potency was 20 µM (active).

Regarding `O=C1N(Cc2ccccc2)c2ccc(Cl)cc2C1(O)c1c[nH]c2ccccc12` (stereo not drawn), the max response, negative = inhibition was 18.9%.

Regarding `CCCCS(=O)(=O)c1oc(-c2cccs2)nc1S(=O)(=O)c1ccccc1`, the max response, negative = inhibition was -4.72%. On to `O=C(Nc1nnc(SCc2ccccc2)s1)c1ccco1`, for which the max response, negative = inhibition was -28.7%.

With `O=C1c2cccc(OCC(=O)N3N=C(c4cccs4)CC3c3ccc(F)cc3)c2CCN1Cc1ccccc1` (stereo not drawn), the Potency is 12.6 µM (active). As for `Cc1nnc(SCC(=O)N2c3ccccc3C(C)(c3ccc(Cl)cc3)CC2(C)C)s1` (stereo not drawn), the max response, negative = inhibition is -0.125%. On the same count and under the same terms, with `CCOC(=O)c1c(NC(=O)/C=C/c2ccco2)sc(C)c1C` the figure was -4.04%; with `CCN(C(=O)CSc1nnc(C)n2c1cc1occc12)c1ccccc1`, -4.51%; with `CCOC(=O)C1CCCN(C(=O)c2ccc(-n3ccc4ccccc43)s2)C1` (stereo not drawn), 13.4%. As to `Cc1ccc(C(=O)NCCSc2c(C)[nH]c3ccccc23)cc1C`, the max response, negative = inhibition was 13.2%. The same measure, in the same setting: with `CCc1ccc(-c2cc(C(=O)NCc3ccco3)c3ccccc3n2)s1` the figure was -8.4%; with `COc1ccc(CCNC(=O)CCc2c(C)nc3c(c(C)nn3-c3ccc(C)c(C)c3)c2C)c(OC)c1OC`, 0.259%. Still for that read-out and setting: with `COC(=O)c1ccc(-c2nc3cc(NC(C)=O)ccc3o2)cc1` the figure was 5.54%.

`O=S(=O)(Nc1ccc2nc(-c3cccc(Cl)c3)oc2c1)c1ccccc1`: the max response, negative = inhibition was 5.84%. On to `Cc1ccc(OCC(=O)Nc2ccc(OCc3cc(=O)n4c(C)csc4n3)cc2)cc1C`, for which the max response, negative = inhibition is -9.52%. On the same count and under the same terms, with `Cc1ccc(C(=O)N2c3ncnn3C3(CCCCC3)[C@@H]3CCCC[C@@H]32)cc1` the figure was 9.53%; with `O=C(OCc1nc2ccccc2[nH]1)C1CCCCC1`, 6.92%. Consider `Cc1ccc(-n2ncc(C(=O)N(C)Cc3ccccc3)c2-n2cccc2)cc1`, for which the max response, negative = inhibition is 19.8%. Regarding `O=C(CCC(=O)N1CC2CCCN2c2ccccc21)NCc1ccccc1Cl` (stereo not drawn), the max response, negative = inhibition was -16.5%. The same measure, in the same setting: with `CCOc1ccc(CNC(=O)c2cc(-c3ccc(Cl)s3)nc3ccccc23)cc1` the figure was -5.14%. On to `Cc1cccc(-c2nc(SCc3ccc(Br)cc3)n3[nH]c(=O)cc3n2)c1`, for which the max response, negative = inhibition was -2.63%. Take `COc1cccc(NC(=O)C(Sc2nc3ccccc3c(=O)n2CC(C)C)c2ccccc2)c1` (stereo not drawn): the Potency was 5.01 µM (active). As to `CN(C)c1ccc(NC(=S)N(CCc2ccccc2)C2CC(=O)N(c3c(Cl)cccc3Cl)C2=O)cc1` (stereo not drawn), the Potency is 15.8 µM (active). `O=C(CCS(=O)(=O)c1ccccc1)N(Cc1cccnc1)c1nc2c(F)cccc2s1`: the max response, negative = inhibition was 15.4%.

Regarding `CC(C)=C(NC(=O)c1ccco1)C(=O)NCCc1nc2ccccc2[nH]1`, the max response, negative = inhibition is -27.9%. With `CN1C(=O)c2ccccc2Sc2ccc(NC(=O)Cc3ccc(Cl)cc3)cc21`, the max response, negative = inhibition was 14.1%. As for `COc1cc(NC(=O)c2nn(-c3ccc(C)cc3)c(=O)c3c2c2ccccc2n3C)cc(OC)c1OC`, the max response, negative = inhibition was -21.7%. Same read-out and setting: with `CCCc1nnc(NC(=O)c2cccs2)s1` the figure was 0.875%; with `COc1cc(/C=N/O)ccc1OCc1ccc([N+](=O)[O-])cc1`, 0.78%; with `CCOC(=O)N1CCc2c(sc3c2c(=O)n(Cc2ccccc2)c(=O)n3CC(=O)Nc2cccc(C)c2)C1`, -13.3%. Consider `Cc1ccc(-n2c(C)cc(/C=N/Nc3ccc([N+](=O)[O-])cn3)c2C)c(C)c1`, for which the Potency is 3.98 µM (active). With `COCCNC(=O)CCCN1C(=O)c2ccccc2Sc2ncccc21`, the max response, negative = inhibition is 15.3%. Same read-out and setting: with `Cc1ccc2nc(S(=O)(=O)O)[nH]c2c1` the figure was -1.87%.

With `CCOc1ccc2nc(Cl)c(C3CC(c4ccccc4)=NN3C(=O)c3cccs3)cc2c1` (stereo not drawn), the Potency is 7.94 µM (active). Take `O=C(COc1ccccc1F)NNC(=O)c1ccc(N2CCCCC2)c([N+](=O)[O-])c1`: the max response, negative = inhibition is -11.1%.

`O=C(Nc1sc2c(c1-c1nc3ccccc3[nH]1)CCCC2)C1CC1`: the Potency is 25.1 µM (active). Turning to `O=C1OC(/C=C/c2ccccc2)=NC/1=C/c1ccco1`, the Potency was 3.16 µM (active). For `Cc1ccccc1CNC(=O)CCCn1nc(C)c2sc3ccccc3c2c1=O`, the Potency was 25.1 µM (active). Turning to `COc1cc(OC)c(/C=N/NC(=O)c2ccc([N+](=O)[O-])cc2)cc1Br`, the max response, negative = inhibition was -5.61%. Still for that read-out and setting: with `O=C(Cn1ncn2nc(-c3cccs3)cc2c1=O)NCc1cccc(Br)c1` the figure was -9.74%. The same measure, in the same setting: with `CN(c1ccc(C(=O)NCc2ccccn2)cc1)S(C)(=O)=O` the figure was -4.77%.

Source of the values: PubChem BioAssay AID1476 (National Center for Advancing Translational Sciences (NCATS), 2009).
